Rows were chosen to be rich in hits. Some 6.5% of all compounds tested hit in one or more screens of this group.
PMK inhibit: S. pneumoniae PMK inhibition. purified PMK, PK/LDH-coupled NADH absorbance 340 nm. inhibition, % at 10 µM. 0.49% of 65,000 active;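 active means top-ranked compounds by inhibition in the single 10 µM screen, taking a fixed number of the strongest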;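 further: 0% = full reaction with DMSO carrier and 100% = background rate without enzyme reaction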
Abs 340nm: compound absorbs light at 340 nm | compound absorbance at 340 nm, fold over control | 65,000 tested, under 10 active | fold change at 10 µM | AID 708;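 active means at 10 µM dose, initial 340 nm absorbance at least 2 fold that of control wells; inactive means change under 2 fold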;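 further: initial absorbance extrapolated from kinetic A340 decline of NADH oxidation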
Spn DPM-DC inh: inhibitors of Streptococcus pneumoniae diphosphomevalonate decarboxylase | calls only at 10 µM | 0.49% of 65,000 active | AID 556 | purified DPM-DC, PK/LDH coupled NADH fluorescence;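 active means the 320 compounds with the highest percent inhibition in the single-dose primary screen, excluding strongly autofluorescent ones, cut at about 32% in these data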;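 further: kinetic rate of NADH fluorescence loss reporting ADP formed by the decarboxylase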
Spn MK inh: inhibitors of Streptococcus pneumoniae mevalonate kinase; purified MK, PK/LDH-coupled NADH absorbance 340 nm; inhibition, % at 10 µM; 0.48% of 65,000 active; AID 555;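 active means ranked among the strongest by inhibition in the single 10 µM screen, a fixed top-ranked set picked for dose follow-up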
Fluor 339 460: intrinsic fluorescence of library compounds, ex339/em460 – biochemical, MLSMR library, data from DPM-DC assay, artefact control, profiling panel; compound autofluorescence, ex339/em460 nm, NADH buffer; hits give high values; 1 = no-compound wells, NADH background; fluorescence fold increase at 10 µM; 5.5% of 65,000 active;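 active means at 10 µM, mean starting fluorescence two-fold or more over control wells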;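 further: signal is the first read of a kinetic run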
NADH enzymes: inhibition of NAD/NADH coupling enzymes, library profiling | coupled PK/LDH NADH assays, four targets | IC50, µM (titrated, usually from 10 µM), for inactives: at the highest dose inhibition | 0.02% of 65,000 active | AID 774;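 active means single-dose screening hits from any of four coupled enzyme assays that gave an IC50 when retested across doses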;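 further: the DPM-DC format reads NADH fluorescence rather than 340 nm absorbance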
* hit, by the source's call; i = inactive; · = no result given; + = active, no number.

SMILES	PMK inhibit	Abs 340nm	Spn DPM-DC inh	Spn MK inh	Fluor 339 460	NADH enzymes
CCn1c2ccccc2c2cc(N)ccc21	14.0	1.01	·	8.0	2.9*	4.0%
O=C(c1coc2ccccc2c1=O)N1CCN(c2cccc(C(F)(F)F)c2)CC1	8.0	1.04	i	4.0	1.15	4.0%
Cc1cccn2c(=O)c3cc(C#N)c(=O)n(Cc4cccnc4)c3nc12	3.0	1.04	·	6.0	3.8*	5.0%
Cc1ccc2nc(-c3ccccc3)cn2c1	12.0	1.04	i	0.0	2.94*	8.0%
CCN(CC)C(=O)c1cc(-c2ccccc2OC)on1	13.0	0.99	i	4.0	1.14	6.0%
O=C(NCCc1ccncc1)Nc1ccccc1Cl	12.0	1.01	i	10.0	1.02	8.0%
CCOC(=O)Nc1ccc2c(C)cc(=O)oc2c1	5.0	1.16	·	12.0	3.67*	9.0%
COc1ccc(N2CCCn3c2nc2c3c(=O)n(CCc3ccccc3)c(=O)n2C)cc1	10.0	1.03	i	6.0	1.15	5.0%
COc1ccc2[nH]c(=O)c(CN(Cc3ccco3)Cc3nnnn3Cc3ccccc3)cc2c1	5.0	1.05	i	9.0	2.26*	7.0%
COc1ccc(C(=O)c2oc3ccccc3c2N)cc1	0.0	1.08	i	10.0	1.49	9.0%
CC(=O)Nc1nc2c(c3c1c(=O)oc1ccccc13)CCCCC2	0.0	1.04	i	8.0	1.24	3.0%
Cc1ccc(-c2cc(C(=O)Nc3cccnc3)c3ccccc3n2)o1	0.0	1.09	·	15.0	2.2*	8.0%
CCOc1cc(C#N)c(NC(=O)c2cccnc2)cc1OCC	25.0*	1.02	i	0.0	1.13	8.0%
Cc1ccccc1Cn1cc(NC(=O)c2noc3c2CC(C(C)(C)C)CC3)cn1 (configuration not stated)	20.0	0.99	i	5.0	1.7	2.58µM*
CCOC(=O)C(C(C)=O)c1c(Br)c(O)c(O)c2c(C(=O)c3ccc(C)cc3)coc12 (configuration not stated)	1.0	1.07	i	0.0	1.08	0.0%
O=C(O)c1[nH]nc2c1COc1ccccc1-2	2.0	0.99	i	3.0	1.06	2.0%
N#C/C(=C(/O)COC(=O)CCc1ccc(S(=O)(=O)N2CCOCC2)cc1)c1nc2ccccc2[nH]1	20.0	1.08	i	75.0*	1.49	34.0%
CCn1c2ccccc2c2cc(C3C(C#N)=C(N)OC4=C3C(=O)CC(C)(C)C4)ccc21 (configuration not stated)	2.0	0.97	i	9.0	1.05	4.0%
CN(C)c1ccc(-c2nn3c(C4CCCCC4)nnc3s2)cc1	4.0	1.11	i	4.0	2.55*	11.0%
CCc1cc(=O)oc2cc(OCC(=O)N(CC)CC)c(Cl)cc12	12.0	1.1	i	7.0	1.54	10.0%
CCOC(=O)c1c(NC(=O)c2cccs2)sc2c1CC(C)(C)OC2	3.0	1.1	i	9.0	2.15*	6.0%
O=C(CCNS(=O)(=O)c1cccs1)N1CCc2ccccc2C1	12.0	1	i	0.0	1.11	4.0%
CCOC(=O)C1=C(C)NC2=C(C(=O)CCC2)C1c1ccsc1 (configuration not stated)	3.0	1.11	i	7.0	2.48*	10.0%
O=C(CCCC(=O)N(CC(=O)NC1CCCCC1)Cc1ccc2c(c1)OCO2)Nc1ccccn1	14.0	1.01	i	3.0	1.05	4.0%
CCC(=O)c1ccc(OCCSc2ncccn2)cc1	2.0	1.03	i	4.0	1.04	2.0%
SMILES	PMK inhibit	Abs 340nm	Spn DPM-DC inh	Spn MK inh	Fluor 339 460	NADH enzymes
CCOc1ccc(CC2CC(=O)NC2=O)cc1 (configuration not stated)	2.0	0.96	i	1.0	1.06	1.0%
CCOc1ncccc1C(=O)OCc1cc(=O)n2c(n1)sc1ccccc12	25.0*	1.03	i	0.0	1.42	8.0%
Cc1cc(C)c2cc(C#N)c(N3CCCC3)nc2c1	5.0	1.01	i	10.0	2.21*	8.0%
Cc1nonc1NC(=O)Nc1cccnc1	10.0	0.99	i	4.0	1.15	5.0%
Cc1nn(-c2ccccc2)c2sc(C(=O)O)cc12	1.0	1.04	i	7.0	1.11	3.0%
COC(=O)C1=C(C)NC2=C(C(=O)CCC2)C1c1ccccn1 (configuration not stated)	5.0	1.1	·	4.0	2.14*	5.0%
Cc1nn(-c2ccccc2)c2[nH]c(=O)c(CNc3ccc(N4CCOCC4)cc3)cc12	11.0	0.99	i	4.0	1.09	5.0%
CCn1nnnc1SCC(=O)c1cc(OC)ccc1OC	12.0	1.06	i	4.0	0.8	9.0%
CCOC(=O)c1[nH]c2ccc(OC)cc2c1NC(=O)CCN1CCC(C)CC1	1.0	1.01	·	0.0	2.46*	1.0%
Cc1cc2n(n1)C(c1ccccc1)Nc1ccccc1-2 (configuration not stated)	21.0	1.02	i	2.0	2.01*	7.0%
c1ccc2[nH]c(SCc3ccc(-c4nnco4)cc3)nc2c1	14.0	1.02	i	2.0	1.06	5.0%
Cc1ccc2c(c1)c1c(n2CC(O)CN2C(=O)CNC2=O)C(=O)CCC1 (configuration not stated)	7.0	1.1	·	9.0	2.03*	8.0%
CCOC(=O)c1sc(NCCNc2nc(C)c(C(=O)OCC)s2)nc1C	2.0	1.09	i	2.0	1.12	1.0%
O=c1c2ccccc2nnn1CSc1ccc2c(c1)OCCO2	14.0	1	i	2.0	0.99	10.0%
COc1cccc(CN2CCCC(C(=O)N3CCCCC3)C2)c1OC (configuration not stated)	8.0	1.03	i	0.0	1.16	3.0%
CCc1ccc2[nH]c(=O)c(CN(Cc3ccccc3OC)Cc3nnnn3Cc3ccco3)cc2c1	1.0	1.04	i	4.0	1.23	2.0%
CCc1cc(-c2n[nH]c(C)c2-c2nc3ccccc3n2C)c(O)c(CN2CCN(C)CC2)c1O	10.0	1	i	5.0	1.14	5.0%
C=CCNS(=O)(=O)c1ccc2nsnc2c1	0.0	0.99	i	0.0	1.03	3.0%
Cc1nn(Cc2ccc(Cl)cc2Cl)c(C)c1NC(=O)c1nc2n(n1)C(C(F)F)CC(C)N2 (configuration not stated)	9.0	0.99	i	4.0	1.17	4.0%
CCCCc1cc(=O)oc2c(CN(C)C)c(O)c(Cl)cc12	0.0	1.16	·	5.0	2.33*	3.0%
CCn1c(SCC(=O)Nc2ccc(NC(C)=O)cc2)nnc1C1CC1	19.0	0.98	i	7.0	1.09	10.0%
Cc1ccc2nc(-c3cccnc3)oc2c1	12.0	1	i	8.0	2.72*	15.0%
COc1ccc(-c2nnc(Nc3nc4c(OC)cccc4s3)o2)cc1	12.0	1.23	i	0.0	1.97	8.0%
CCN1CCN(c2cc(C)c3cc(NC(=O)Cc4ccc(OC)c(OC)c4)ccc3n2)CC1	0.0	1.1	·	2.0	2.1*	1.0%
CCN(CC)CCSc1nc(O)c(C(C)C)c(=O)[nH]1	25.0*	1.03	i	2.0	1.07	11.0%
Cc1ccc2nc3c(c(N)c2c1)CCN3c1ccccc1	3.0	1.09	·	1.0	3.74*	2.0%

Assay outcomes: PubChem, SRMLSC
